Sampled rows, rich in hits. Any-hit rate of the full collection: about 4.6%.
TIM10 inh: growth inhibitors of TIM10 yeast strain | S. cerevisiae TIM10 strain growth, BacTiter-Glo luminescence, 24 h | inhibition, % at 10 µM | hit rate 1.4% among 330,000 | AID 463195;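 active means inhibition of 40% or more at the single tested concentration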;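 further: wild-type TIM10 isogenic control strain grown at permissive 25 °C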
NLRP3 yeast inh: NALP3 inhibition in yeast; inhibition, % at 10 µM; hit rate 0.39% among 330,000; Yeast reconstituted NLRP3/ASC/caspase-1, beta-gal luminescence, 24 h;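 active means inhibition of 50% or more; inactive means inhibition below 50%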;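 further: plate controls were induced DMSO wells for no effect and uninduced yeast grown without galactose for full effect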
SKKanGAS inh: blocks kanamycin growth of S. pyogenes SKKanGAS strain | BacTiter-Glo, 6 h | inhibition, % at 7.5 µM | hit rate 1.3% among 300,000;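 active means mean replicate score, as percent of positive control median, at least 50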;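 further: strain carries kanamycin resistance gene driven by streptokinase promoter and grows in 40 µg/ml kanamycin; loss of luminescence reflects streptokinase promoter inhibition or plain growth inhibition; 0% = median of DMSO wells and 100% = positive control at its reference dose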
tim23-1 inh: tim23-1 yeast growth inhibition | S. cerevisiae tim23-1 growth, BacTiter-Glo luminescence, 24 h | inhibition, % at 20 µM | hit rate 1.3% among 330,000;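 active means growth inhibition of the mutant yeast at or above 50%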;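 further: temperature-sensitive mutant grown at 25 °C; plate controls were DMSO-treated mutant yeast for no effect and medium wells lacking yeast for full effect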
PfHsp90 yeast 2: inhibits growth of yeast expressing Plasmodium falciparum Hsp90; S. cerevisiae expressing PfHsp90, BacTiter-Glo ATP, 48 h; yeast lacking PDR1 and PDR3 efflux regulators; inhibition, % at 9.4 µM; hit rate 0.32% among 310,000;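 active means every replicate shows inhibition above about 80%, whatever the replicate mean, limit read from the data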;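 further: 0% = DMSO neutral controls and 100% = 20 µM radicicol positive controls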
tim10-1 inh: inhibits growth of tim10-1 mutant yeast; S. cerevisiae tim10-1 ts strain growth, BacTiter-Glo, 24 h; inhibition, % at 20 µM; hit rate 2.2% among 330,000; AID 463190;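 active means inhibition of at least 40%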;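 further: mutant grown at 25 °C; 0% = DMSO wells with yeast and 100% = wells holding no yeast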
tim10-1 confirm: tim10-1 yeast growth inhibition, confirmed; shares compounds with tim10-1 inh; S. cerevisiae tim10-1 ts strain growth, BacTiter-Glo, 24 h; inhibition, % at 20 µM; hit rate 56% among 7,400; AID 463213;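 active means inhibition of yeast growth at or above a set limit in either of two repeat tests at 20 µM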;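 further: tim10-1 mutant grown at permissive 25 °C to find synthetic lethal compounds; 0% = DMSO yeast wells and 100% = medium wells without yeast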
* marks the source's active call; other numbers are inactive results; ? = inconclusive; · = no result shown.

SMILES	TIM10 inh	NLRP3 yeast inh	SKKanGAS inh	tim23-1 inh	PfHsp90 yeast 2	tim10-1 inh	tim10-1 confirm
N=C1C(c2nc3ccccc3c(=O)[nH]2)=C(O)CN1CCc1ccccc1	12	-4	8	9	8	41*	-14
COC(=O)C(C)Nc1cccc(Br)c1 (centres undefined)	-2	-5	-6	-1	-12	-1	·
COc1ccccc1CNC(=O)CN(C)S(=O)(=O)c1ccc2c(c1)n(C)c(=O)c(=O)n2C	-10	10	-9	9	7	16	·
CCS(=O)(=O)c1ccc(C(=O)NC2CC2)c(Cl)c1Cl	-17	-3	9	-21	-2	-13	·
O=C(C[n+]1ccccc1)N/N=C/c1ccc(C(=O)O)cc1	10	3	·	15	-8	11	·
O=C(CC1NC(=O)NC1=O)Nc1ccc(Cl)cc1 (centres undefined)	-7	16	1	3	19	-9	·
COCCN(C(=O)c1snc(C(N)=O)c1N)C(C(=O)NC1CCCCC1)c1ccc(OC)c(OC)c1 (centres undefined)	-5	24	3	4	-18	1	·
CC[C@]1(c2ccccc2C)ON(c2ccccc2C(F)(F)F)C1=O	-5	10	·	12	12	-51	·
CCn1c(=O)n(CC(=O)Nc2ccc(F)cc2)c(=O)c2ccccc21	-12	-3	4	4	23	-2	·
O=C(CSc1nc(-c2ccccc2)cs1)N1CCN(C(=O)c2ccco2)CC1	15	2	-4	19	-29	44*	26
COc1cc(C(=O)NCc2nnc(SCC(=O)NCc3ccco3)o2)cc(OC)c1OC	-4	10	-11	-3	16	2	·
O=C(NC(=S)Nc1ccc(Cl)cn1)C12CC3CC(CC(C3)C1)C2	31	-10	22	24	-17	40*	14
COc1ccccc1N1CCN(S(=O)(=O)c2ccc3c(c2)NC(=O)C(C)S3)CC1 (centres undefined)	13	9	3	46	-37	43*	6
Cc1ccc(Nc2nnc(SC(C)C(=O)NCC3CCCO3)s2)cc1 (centres undefined)	20	15	·	18	-11	13	·
O=C(CS(=O)(=O)c1ccccc1)Nc1nc(-c2ccccc2)cs1	27	-2	6	45	-19	47*	40*
COc1ccccc1/C=C\C(=O)NCC(=O)N/N=C/c1cccc(OC)c1O	14	0	10	10	-8	51*	-4
COc1ccc(Cc2n[nH]c(=S)n2NC(=O)Nc2ccc(Cl)c(Cl)c2)cc1	31	16	65*	18	-93	43*	64*
O=C1CC(N2CCN(c3ccccc3Cl)CC2)C(=O)N1c1ccccc1 (centres undefined)	-12	17	-4	11	2	49*	19
OCCCn1c(C2CCCN2c2nc(-c3ccc(F)cc3)cs2)nc2cc(Cl)c(N3CCCCC3)cc21 (centres undefined)	-10	6	17	-9	3	-14	·
CCn1c(C)c(C)c2cc(C(=O)N3CCc4ccccc4C3)ccc21	27	9	18	47	-3	48*	1
Cc1cccc(C(=O)Nc2ccc(N3CCN(S(C)(=O)=O)CC3)cc2)c1	14	1	-5	-12	6	-7	·
CCn1c(SC(C)C(=O)NCC2CCCO2)nc2ccccc21 (centres undefined)	0	13	·	1	3	3	·
O=S1(=O)CCN2N=C(C34CC5CC(CC(C5)C3)C4)SC2=N1	-11	18	-4	4	-7	3	·
Cc1cc(SCC(=O)Nc2cccnc2Cl)nc2ccccc12	-2	-8	5	15	-10	-6	·
COc1ccc(Cl)cc1NC(=S)NCCc1ccc(F)cc1	33	-61	15	34	-64	51*	34*
SMILES	TIM10 inh	NLRP3 yeast inh	SKKanGAS inh	tim23-1 inh	PfHsp90 yeast 2	tim10-1 inh	tim10-1 confirm
N/C(=N\OC(=O)CC1CCCCC1)c1ccc([N+](=O)[O-])cc1	29	-7	4	45	-8	70*	51*
Brc1ccc(/C=N/Nc2ccc3ccccc3n2)cc1	16	19	3	35	2	48*	14
COC(=O)c1ccc(COc2ccccc2/C=C(\C#N)C(=O)Nc2c(C)cc(C)cc2C)cc1	2	9	15	30	-25	47*	13
COc1ccc(C2CC(c3ccccc3)=NN2c2ccc(S(N)(=O)=O)cc2)cc1 (centres undefined)	33	14	?	25	-50	20	·
Clc1ccc(Cn2ncc3c(NCc4ccco4)ncnc32)c(Cl)c1	12	28	13	45	·	42*	25
Cc1ccc2c(C)nc(N/C(N)=N/S(=O)(=O)c3ccc([N+](=O)[O-])cc3)nc2c1	25	41	7	30	·	42*	26
COc1ccc(Br)cc1C(=O)Nc1cccc(NC(=O)c2ccco2)c1	14	5	2	49	-9	42*	31*
Cc1ccc(S(=O)(=O)/C=C/c2ccccc2)cc1	18	22	-3	48	2	48*	26
COC(=O)n1c(=O)oc2ccc(S(=O)(=O)N3CCCCC3)cc21	10	-2	-6	2	-6	-3	·
Cc1ccc(-n2nc3c(=O)n(CCCC(=O)NCc4ccccc4Cl)nc(C)c3c2C)cc1	6	8	6	28	21	40	·
Cc1cccc(N2CCN(C(=O)CCC(=O)N3Cc4ccccc4Oc4ncccc43)CC2)c1C	-12	18	6	26	11	54*	-20
COc1ccccc1C(CCNCc1ccccc1)c1ccc(OC(C)C)cc1 (centres undefined)	21	13	7	32	0	41*	31*
CCC(=O)N1CCN(c2nc(CC)nc3sc4c(c23)CCCC4)CC1	-18	-4	-3	-15	16	-42	·
CCN(CC)C(c1ccc(C)cc1)c1nnnn1C1CCCCC1 (centres undefined)	36	26	7	47	·	44*	29
CCOC(=O)/C=C/C(=O)Nc1cccc([N+](=O)[O-])c1	36	2	4	38	98*	56*	71*
COC(=O)C1(Cc2cc(-c3cccc(Br)c3)no2)CCN(C(=O)OC(C)(C)C)CC1	31	13	17	32	-70	41*	26
CCc1ccc(-c2ccc(SCC(=O)Nc3nnc(C)s3)nn2)cc1	8	23	-15	6	2	4	·
CN(C(=O)CSc1nnc(-c2ccccc2)o1)c1c(N)n(Cc2ccccc2)c(=O)[nH]c1=O	0	9	-1	10	-12	8	·
